Screens deposited in PubChem BioAssay by Sanford-Burnham Center for Chemical Genomics.
Hits are enriched below; roughly 6.3% of the tested compounds scored in any of these assays.
Mdm2-MdmX inh: inhibitors of human Mdm2-MdmX association, primary screen, cell-based, luminescence, split luciferase, SaOS-2, uHTS; Protein Mdm4 (Homo sapiens) + E3 ubiquitin-protein ligase Mdm2 (Homo sapiens), …; SaOS-2 split-luciferase Mdm2/MdmX complementation; inhibition, % at 8 µM; hit rate 3% among 330,000;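 active means inhibition of at least 50% at 8 µM in the primary screen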
Target sequence (O15151 whole entry, looked up): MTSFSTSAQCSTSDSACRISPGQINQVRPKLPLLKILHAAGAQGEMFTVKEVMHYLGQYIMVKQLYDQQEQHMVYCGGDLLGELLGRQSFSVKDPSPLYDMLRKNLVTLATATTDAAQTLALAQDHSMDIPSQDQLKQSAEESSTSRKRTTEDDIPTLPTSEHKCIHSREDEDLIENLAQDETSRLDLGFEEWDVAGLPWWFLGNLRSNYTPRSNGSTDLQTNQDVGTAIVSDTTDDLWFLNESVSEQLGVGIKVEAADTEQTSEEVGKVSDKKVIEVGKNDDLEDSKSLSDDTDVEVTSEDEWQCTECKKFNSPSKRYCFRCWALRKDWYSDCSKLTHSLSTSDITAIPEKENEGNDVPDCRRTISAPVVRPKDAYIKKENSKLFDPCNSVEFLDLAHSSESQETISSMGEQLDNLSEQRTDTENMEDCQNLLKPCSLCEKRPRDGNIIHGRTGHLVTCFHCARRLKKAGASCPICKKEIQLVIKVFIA
Target sequence (Q00987 whole entry, looked up): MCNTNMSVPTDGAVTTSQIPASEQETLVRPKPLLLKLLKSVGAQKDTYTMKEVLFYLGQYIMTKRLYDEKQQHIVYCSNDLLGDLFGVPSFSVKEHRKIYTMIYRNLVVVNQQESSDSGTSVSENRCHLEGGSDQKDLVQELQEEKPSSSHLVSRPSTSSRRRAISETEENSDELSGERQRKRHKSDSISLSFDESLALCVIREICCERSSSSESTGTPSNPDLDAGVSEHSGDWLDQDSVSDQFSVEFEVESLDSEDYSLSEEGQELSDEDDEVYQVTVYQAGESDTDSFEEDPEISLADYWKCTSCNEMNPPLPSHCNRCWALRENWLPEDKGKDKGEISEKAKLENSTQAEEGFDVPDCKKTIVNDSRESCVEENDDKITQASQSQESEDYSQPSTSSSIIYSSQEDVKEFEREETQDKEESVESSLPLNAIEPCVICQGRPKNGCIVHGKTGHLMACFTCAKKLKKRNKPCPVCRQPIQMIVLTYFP
MPTP block: mitochondrial permeability transition pore inhibitors, primary screen, biochemical, isolated mouse mitochondria, absorbance; Ca2+ swelling absorbance, 30 min; inhibition, % at 10 µM; hit rate 1.4% among 360,000; AID 602449, 2012;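 active means inhibition of 50% or more, scaled per plate between neutral and stimulator controls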;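 further: 0% = DMSO wells given calcium and 100% = 1 mM EGTA wells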
TIM10 inh: growth inhibitors of isogenic TIM10 control yeast, primary screen, counter-screen for tim10-1 yeast inhibitor project, luminescence, uHTS | hit rate 1.4% among 330,000 | S. cerevisiae TIM10 strain growth, BacTiter-Glo luminescence, 24 h | inhibition, % at 10 µM;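 active means inhibition of 40% or more at the single tested concentration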;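 further: wild-type TIM10 isogenic control strain grown at permissive 25 °C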
tim23-1 inh: growth inhibitors of tim23-1 mutant yeast, primary screen, luminescence, uHTS; hit rate 1.3% among 330,000; inhibition, % at 20 µM; S. cerevisiae tim23-1 growth, BacTiter-Glo luminescence, 24 h;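 active means growth inhibition of the mutant yeast at or above 50%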;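 further: temperature-sensitive mutant grown at 25 °C; plate controls were DMSO-treated mutant yeast for no effect and medium wells lacking yeast for full effect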
tim10-1 inh: growth inhibitors of tim10-1 mutant yeast, primary screen, luminescence, uHTS; inhibition, % at 20 µM; AID 463190, 2010; S. cerevisiae tim10-1 ts strain growth, BacTiter-Glo, 24 h; hit rate 2.2% among 330,000;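 active means inhibition of at least 40%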;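 further: mutant grown at 25 °C; 0% = DMSO wells with yeast and 100% = wells holding no yeast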
tim10-1 conf: growth inhibitors of tim10-1 mutant yeast, confirmation, single concentration, luminescence, S. cerevisiae | shares compounds with tim10-1 inh | hit rate 56% among 7,400 | S. cerevisiae tim10-1 ts strain growth, BacTiter-Glo, 24 h | inhibition, % at 20 µM | AID 463213, 2010;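 active means inhibition of yeast growth at or above a set limit in either of two repeat tests at 20 µM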;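 further: tim10-1 mutant grown at permissive 25 °C to find synthetic lethal compounds; 0% = DMSO yeast wells and 100% = medium wells without yeast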
TIM10 conf: growth inhibitors of wild-type TIM10 yeast, confirmation, counter-screen for tim10-1 synthetic lethality project, single concentration, luminescence, S. cerevisiae; S. cerevisiae tim10 strain growth, BacTiter-Glo luminescence, 24 h; shares compounds with TIM10 inh; inhibition, % at 10 µM; hit rate 63% among 4,600;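 active means inhibition of yeast growth at or above a set limit in either of two replicates at 10 µM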;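 further: this counterscreen used the strain with wild-type TIM10; 0% = yeast with DMSO and 100% = medium wells lacking yeast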
* marks the source's active call; other numbers are inactive results; . = no result shown.

SMILES | Mdm2-MdmX inh | MPTP block | TIM10 inh | tim23-1 inh | tim10-1 inh | tim10-1 conf | TIM10 conf
O=C(Nc1ccc(NC(=O)C2CC2)nc1)c1cccs1 | 5 | -1 | 28 | 12 | 3 | . | .
CC1(C(=O)NCc2ccccn2)CCN1C(=O)Cc1ccc(Cl)cc1Cl (stereo unspecified) | . | -1 | . | . | . | . | .
CCc1ccc(-c2cn(C3CCCCC3)c(=S)[nH]2)cc1 | 6 | 1 | 53* | 46 | 45* | 46* | 56*
CCOC(=O)c1sc(NC(=O)C2CCC2)cc1C | -19 | 4 | 55* | 49 | 44* | 42* | 36*
COc1ccc(OCC(=O)Nc2ccc(N3CCN(C(=O)c4ccccc4)CC3)c(Cl)c2)cc1 | -3 | 2 | 44* | 40 | 60* | 58* | 57*
CCNC(=O)COC(=O)c1cc(C)n(-c2ccccc2)c1C | -5 | -3 | -13 | 5 | 2 | . | .
CC1CCCCN1S(=O)(=O)c1ccc(NC(=O)c2ccco2)cc1 (stereo unspecified) | 11 | 4 | 42* | 25 | 53* | 36* | 17
Nc1nn2cc(-c3ccccc3)nc2c2ccccc12 | -227 | 0 | 56* | 30 | 56* | 53* | 49*
CCCc1c(-c2ccc(F)cc2F)ncn1Cc1cccc(-c2ccccc2)c1 | . | 3 | . | . | . | . | .
O=S(=O)(CCN(CCS(=O)(=O)C(F)(F)F)CC1CCCO1)C(F)(F)F (stereo unspecified) | 21 | 1 | 45* | 35 | 50* | 41* | 26
CCOC(=O)C1=NN(c2ccccc2C)C2=NC(C)=C(C(=O)OC)C(c3cccs3)N12 (stereo unspecified) | 7 | 9 | 42* | 37 | 41* | 18 | 20
O=c1c(-c2ccccc2)cocc1-c1ccccc1 | . | 0 | . | . | . | . | .
COc1ccc(C2(O)C(=O)Nc3ccc(C)cc32)cc1 (stereo unspecified) | -7 | 0 | 15 | 11 | -8 | . | .
Cc1cccc(N2CCN(C(=O)c3ccc(N4CCCC4=O)cc3)CC2)c1C | 25 | 0 | 42* | 5 | 45* | 31* | 16
CC(C)CCNC(=O)COC(=O)/C=C/c1ccc2ccccc2n1 | -21 | -2 | 45* | 48 | 49* | 42* | 41*
CCOC(=O)/C=C/C(=O)OCC(=O)Nc1cccc(Br)c1 | 16 | 0 | 51* | 39 | 47* | 33* | 29*
CCc1ccc(NC(=O)c2noc(C(C)C)c2[N+](=O)[O-])cc1 | 8 | 8 | 46* | 42 | 52* | 44* | 33*
Cc1cccc(C)c1NC(=O)C1(C)CCC(=O)N1CCc1c[nH]c2ccccc12 (stereo unspecified) | . | -1 | . | . | . | . | .
CCN1C(=O)/C(=C/N(C(C)=O)c2ccccc2)N(c2ccccc2)C1=S | 35 | -2 | 50* | 29 | 45* | 42* | -39
O=C(Nc1ccccc1Cl)OCC#CCOC(=O)Nc1ccccc1Cl | . | -1 | . | . | . | . | .
O=C(/C=C/c1ccc(-c2ccccc2[N+](=O)[O-])o1)c1ccco1 | 9 | 5 | 48* | 36 | 55* | 44* | 46*
COc1ccc(/C=C2\SC(=S)N(CCC(=O)Nc3cccc(O)c3)C2=O)cc1OC | 21 | -1 | -19 | -17 | -7 | . | .
Cc1cc(Br)ccc1NC(=O)CN1C(=O)C2C3CC(c4ccccc4)C(C3)C2C1=O (stereo unspecified) | 5 | -1 | 56* | 32 | 41* | 34* | 32*
Oc1ccc(-c2nnc(-c3ccc(O)cc3)nn2)cc1 | -152 | 7 | 2 | -2 | 17 | . | .
Oc1ccccc1-c1nc(NCCN2CCOCC2)c2ccccc2n1 | 45 | 1 | 50* | 44 | 52* | 40* | 32*
SMILES | Mdm2-MdmX inh | MPTP block | TIM10 inh | tim23-1 inh | tim10-1 inh | tim10-1 conf | TIM10 conf
O=C(Nc1ccc2nsnc2c1)c1cccs1 | 16 | 0 | 18 | 19 | 16 | . | .
OC(c1ccccc1)C(NCc1ccccc1)c1ccccc1 (stereo unspecified) | . | 0 | . | . | . | . | .
Nc1c(C(=O)c2ccccc2)oc2ccc(Br)cc12 | -114 | 15 | 52* | 29 | 45* | 18 | 33*
O=C(Nc1cccc(C(F)(F)F)c1)c1ccc(Cn2cc(Br)cn2)o1 | 12 | 23 | 42* | 45 | 43* | 35* | 43*
O=C(Cc1ccccc1F)Nc1nc(-c2ccc(F)cc2)cs1 | 11 | 0 | 24 | 42 | 8 | . | .
O=S(=O)(Nc1ccc(N=Nc2ccccc2)cc1)c1ccccc1 | -26 | 3 | 42* | 41 | 55* | 51* | -3
CC(=O)Nc1ccc(S(=O)(=O)N2CCSC2c2ccc(C)cc2)cc1 (stereo unspecified) | 3 | -3 | 42* | 32 | 41* | 28 | 34*
Cc1nn(C)c(C(=O)NC(=S)Nc2ccc([N+](=O)[O-])cc2)c1Cl | 37 | 2 | 41* | 50 | 52* | 40* | 28
O=C(Oc1c(CN2CCOCC2)cc(Cl)c2cccnc12)c1ccccc1F | 46 | -4 | 25 | 25 | 39 | . | .
O=C(C[C@@H]1C=C[C@@H](NC(=O)C2CC2)[C@@H](CO)O1)NCc1ccccc1Cl | . | 3 | . | . | . | . | .
Cc1cccc(NC(=O)C2CCN(S(=O)(=O)c3cccc4nsnc34)CC2)n1 | 4 | -1 | 8 | 20 | 22 | . | .
Fc1ccc(N2CCN(c3nc(CN4CCOCC4)nc4scc(-c5ccccc5)c34)CC2)cc1 | -5 | 4 | 40* | 49 | 55* | 34* | 34*
COc1ccc(C(CNC(=O)c2ccc(-c3cccc(C(F)(F)F)c3)o2)N2CCOCC2)cc1 (stereo unspecified) | 18 | 0 | 27 | 43 | 38 | . | .
COc1ccc(CN2CCC[C@]3(N[C@H](c4ccccc4)[C@@H]4C(=O)N(Cc5ccccc5)C(=O)[C@@H]43)C2=O)cc1 | . | 0 | . | . | . | . | .
CCC(=O)c1ccc(OCC(O)CNC(C)c2ccccc2)cc1 (stereo unspecified) | 11 | -1 | 1 | 2 | 15 | . | .
O=C1NC[C@@H](CCCCN2CCN(CCc3ccccc3)C(=O)C2=O)N(Cc2ccccc2)C1=O | . | -1 | . | . | . | . | .
CCOC(=O)C1CCN(C(=S)Nc2ccccc2)CC1 | -8 | 1 | 1 | 1 | 6 | . | .
